# Data as given in PubChem BioAssay (EPA / NIEHS).
# Records with an inconclusive call do not appear. Calls of active or inactive are those of the source. The calls were made as follows: active = hit-call score of the fitted dose curve at least 0.9, where 1 is the maximum; inconclusive = response in the unintended direction; inactive = score below 0.9.
# Experiments:
# [1] = test system: rabbit Platelet Activating Factor Receptor (PAF), gene 100354046; experiment: NVS_GPCR_rabPAF: NovaScreen (NVS) G Protein-Coupled Receptor Assay for rabbit Platelet Activating Factor Receptor (PAF) (AID 2283287)
# Outline: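 Rabbit platelet membrane preparation; radioligand displacement read by filter-based scintillation counting 1 h after dosing, loss of signal versus DMSO. Primary screen in duplicate at 25 uM, actives followed up in concentration series.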
# [2] = biological target: Muscarinic acetylcholine receptor M2 (Homo sapiens) (UniProt P08172); experiment: NVS_GPCR_hM2: NovaScreen (NVS) G Protein-Coupled Receptor Assay for human Muscarinic, M2 Receptor (AID 2283273)
# Sequence of Muscarinic acetylcholine receptor M2 (Homo sapiens) (P08172 whole entry, looked up): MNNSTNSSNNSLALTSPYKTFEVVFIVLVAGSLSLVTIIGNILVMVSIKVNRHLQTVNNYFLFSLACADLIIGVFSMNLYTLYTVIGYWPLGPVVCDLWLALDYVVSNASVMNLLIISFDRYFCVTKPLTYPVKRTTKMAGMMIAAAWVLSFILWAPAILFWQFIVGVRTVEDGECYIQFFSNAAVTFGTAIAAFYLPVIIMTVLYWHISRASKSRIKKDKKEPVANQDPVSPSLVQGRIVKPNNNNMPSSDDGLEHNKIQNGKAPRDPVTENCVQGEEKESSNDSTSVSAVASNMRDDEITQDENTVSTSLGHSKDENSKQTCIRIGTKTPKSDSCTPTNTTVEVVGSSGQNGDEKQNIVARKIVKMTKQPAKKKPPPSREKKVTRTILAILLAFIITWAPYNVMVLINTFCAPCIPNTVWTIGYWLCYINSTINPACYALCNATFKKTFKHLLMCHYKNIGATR
# Outline: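 Cell-free radioligand binding using membranes from CHO cells expressing the receptor; filter-based scintillation counting after 1 hour of compound exposure. Loss of specific binding relative to DMSO baseline; primary screen at 25 uM in duplicate, actives then run in concentration series.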
# [3] = biological target: human Muscarinic, M4 Receptor, CHRM4 (gene 1132) (UniProt P08173); experiment: NVS_GPCR_hM4: NovaScreen (NVS) G Protein-Coupled Receptor Assay for human Muscarinic, M4 Receptor (AID 2283274)
# Sequence of human Muscarinic, M4 Receptor, CHRM4 (gene 1132) (P08173 whole entry, looked up): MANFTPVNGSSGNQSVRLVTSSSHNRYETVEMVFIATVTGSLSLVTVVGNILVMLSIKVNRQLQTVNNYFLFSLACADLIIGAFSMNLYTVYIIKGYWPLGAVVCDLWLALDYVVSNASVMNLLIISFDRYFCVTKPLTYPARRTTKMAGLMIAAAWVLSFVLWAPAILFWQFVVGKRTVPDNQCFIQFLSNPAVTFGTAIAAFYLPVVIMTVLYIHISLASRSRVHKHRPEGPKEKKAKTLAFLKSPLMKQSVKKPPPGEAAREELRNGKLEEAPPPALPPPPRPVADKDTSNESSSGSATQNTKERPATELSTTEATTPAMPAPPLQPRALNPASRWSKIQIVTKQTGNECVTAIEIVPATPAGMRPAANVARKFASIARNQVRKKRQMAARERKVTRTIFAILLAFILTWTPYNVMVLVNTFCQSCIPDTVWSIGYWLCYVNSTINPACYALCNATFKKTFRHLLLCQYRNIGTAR
# Outline: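 Cell-free radioligand displacement using CHO-derived human M4 receptor protein, 1 h after dosing; bound radioactivity by filtration and scintillation counting. Primary screen single 25 uM duplicate, actives followed in concentration series.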
# [4] = biological target: rat Serotonin, 5-Hydroxytryptamine Receptor (5HT), Non-Selective Binding, Htr1a (gene 24473) (UniProt P19327); experiment: NVS_GPCR_r5HT_NonSelective: NovaScreen (NVS) G Protein-Coupled Receptor Assay for rat Serotonin, 5-Hydroxytryptamine Receptor (5HT), Non-Selective Binding (AID 2283295)
# Sequence of rat Serotonin, 5-Hydroxytryptamine Receptor (5HT), Non-Selective Binding, Htr1a (gene 24473) (P19327 whole entry, looked up): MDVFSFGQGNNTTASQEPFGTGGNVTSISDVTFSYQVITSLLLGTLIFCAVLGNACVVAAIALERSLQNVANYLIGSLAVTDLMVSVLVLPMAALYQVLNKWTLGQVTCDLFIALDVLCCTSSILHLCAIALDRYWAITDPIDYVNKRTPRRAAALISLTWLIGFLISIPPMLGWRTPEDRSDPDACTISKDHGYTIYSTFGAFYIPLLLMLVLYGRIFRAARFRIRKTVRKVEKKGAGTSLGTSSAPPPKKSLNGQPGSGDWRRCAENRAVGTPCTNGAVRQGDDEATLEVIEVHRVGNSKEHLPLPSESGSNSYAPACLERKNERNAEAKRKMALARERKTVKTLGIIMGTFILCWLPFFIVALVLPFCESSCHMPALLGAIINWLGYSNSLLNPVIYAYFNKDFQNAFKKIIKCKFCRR
# Outline: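 Radioligand displacement on rat cortical membranes, 1 h incubation, filter-based scintillation counting. Primary duplicates at 25 uM, actives retested in concentration series; loss of signal fitted against DMSO as baseline.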
# [5] = biological target: Neuropeptide Y receptor type 2 (Homo sapiens) (UniProt P49146); experiment: NVS_GPCR_hNPY2: NovaScreen (NVS) G Protein-Coupled Receptor Assay for human Neuropeptide Receptor Y2 (NPY2) (AID 2283277)
# Sequence of Neuropeptide Y receptor type 2 (Homo sapiens) (P49146 whole entry, looked up): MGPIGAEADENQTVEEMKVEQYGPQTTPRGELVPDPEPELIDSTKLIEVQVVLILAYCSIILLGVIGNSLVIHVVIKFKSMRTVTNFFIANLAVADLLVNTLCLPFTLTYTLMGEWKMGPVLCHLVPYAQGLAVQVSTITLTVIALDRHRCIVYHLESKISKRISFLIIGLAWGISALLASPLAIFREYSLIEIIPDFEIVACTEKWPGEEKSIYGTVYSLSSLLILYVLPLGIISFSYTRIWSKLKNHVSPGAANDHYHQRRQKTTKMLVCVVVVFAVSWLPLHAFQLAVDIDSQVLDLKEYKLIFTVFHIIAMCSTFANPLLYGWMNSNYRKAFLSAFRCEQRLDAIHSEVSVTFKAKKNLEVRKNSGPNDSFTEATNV
# Outline: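 Radioligand binding on membranes extracted from SK-N-MC cells, cell-free, read 1 h after dosing by filter-based scintillation counting. Loss of signal vs DMSO. Primary screen in duplicate at 25 uM; actives followed up in concentration-response up to 50 uM.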
# [6] = biological target: rat Serotonin, 5-Hydroxytryptamine Receptor 1 (5HT1), Non-Selective Binding, Htr1a (gene 24473) (UniProt P19327); experiment: NVS_GPCR_r5HT1_NonSelective: NovaScreen (NVS) G Protein-Coupled Receptor Assay for rat Serotonin, 5-Hydroxytryptamine Receptor 1 (5HT1), Non-Selective Binding (AID 2283286)
# Sequence of rat Serotonin, 5-Hydroxytryptamine Receptor 1 (5HT1), Non-Selective Binding, Htr1a (gene 24473) (P19327 whole entry, looked up): as the sequence (P19327 whole entry, looked up) above
# Outline: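 Rat cortical membranes, radioligand displacement, 1 h incubation, read by filter scintillation. Primary screen in duplicate at 25 uM. Hits (e.g. ≥30% inhibition) went to concentration-response up to 50 uM, fitted as loss of binding versus DMSO.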
# [7] = test system: rat Adrenergic, Alpha 1B Receptor (Adra1B), gene 24173; experiment: NVS_GPCR_rAdra1B: NovaScreen (NVS) G Protein-Coupled Receptor Assay for rat Adrenergic, Alpha 1B Receptor (Adra1B) (AID 2283297)
# Outline: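 Rat liver membranes, radioligand displacement with filter-based scintillation detection, 1 h incubation. Primary screen in duplicate at 25 uM; actives retested in concentration series; activity relative to DMSO.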
# [8] = biological target: guinea pig Bradykinin Receptor B2 (BK2), BDKRB2 (gene 100135486) (UniProt O70526); experiment: NVS_GPCR_gBK2: NovaScreen (NVS) G Protein-Coupled Receptor Assay for guinea pig Bradykinin Receptor B2 (BK2) (AID 2283292)
# Sequence of guinea pig Bradykinin Receptor B2 (BK2), BDKRB2 (gene 100135486) (O70526 whole entry, looked up): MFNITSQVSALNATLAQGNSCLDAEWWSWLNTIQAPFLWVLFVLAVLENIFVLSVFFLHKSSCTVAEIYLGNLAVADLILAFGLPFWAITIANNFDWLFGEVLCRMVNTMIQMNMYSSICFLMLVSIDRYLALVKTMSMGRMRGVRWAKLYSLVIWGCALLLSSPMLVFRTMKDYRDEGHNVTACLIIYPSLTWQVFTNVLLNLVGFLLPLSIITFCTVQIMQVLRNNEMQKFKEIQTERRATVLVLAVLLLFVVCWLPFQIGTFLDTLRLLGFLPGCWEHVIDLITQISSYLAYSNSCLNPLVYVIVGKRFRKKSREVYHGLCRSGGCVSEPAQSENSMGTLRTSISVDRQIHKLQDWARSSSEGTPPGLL
# Outline: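 Radioligand displacement on guinea pig ileum membranes for 1 h, read by filter-based scintillation counting; loss of signal relative to DMSO. Compounds were screened in duplicate at 25 uM, and those passing the threshold were retested in concentration-response up to 50 uM.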
# [9] = biological target: human Neurokinin, NK2 Receptor, TACR2 (gene 6865) (UniProt P21452); experiment: NVS_GPCR_hNK2: NovaScreen (NVS) G Protein-Coupled Receptor Assay for human Neurokinin, NK2 Receptor (AID 2283278);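 also: actives reduce bound radioligand signal relative to DMSO baseline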
# Sequence of human Neurokinin, NK2 Receptor, TACR2 (gene 6865) (P21452 whole entry, looked up): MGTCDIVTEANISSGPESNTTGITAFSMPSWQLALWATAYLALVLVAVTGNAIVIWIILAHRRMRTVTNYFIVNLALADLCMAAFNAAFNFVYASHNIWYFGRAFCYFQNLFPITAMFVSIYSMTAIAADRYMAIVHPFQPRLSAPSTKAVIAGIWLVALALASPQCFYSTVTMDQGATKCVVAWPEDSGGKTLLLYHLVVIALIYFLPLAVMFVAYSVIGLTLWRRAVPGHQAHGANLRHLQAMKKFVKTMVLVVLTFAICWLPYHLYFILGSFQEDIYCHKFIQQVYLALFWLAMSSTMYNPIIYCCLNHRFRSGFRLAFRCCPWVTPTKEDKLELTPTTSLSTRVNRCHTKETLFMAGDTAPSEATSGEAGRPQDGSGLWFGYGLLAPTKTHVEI
# Outline: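 CHO-derived membrane protein, radioligand displacement, filter scintillation read at 4 h post-dose. Single-point 25 uM in duplicate, then concentration series for actives; DMSO as negative control.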
# [10] = biological target: rat Adrenergic, Alpha 1, Non-selective Receptor (Adra1), Adra1a (gene 29412) (UniProt P43140); experiment: NVS_GPCR_rAdra1_NonSelective: NovaScreen (NVS) G Protein-Coupled Receptor Assay for rat Adrenergic, Alpha 1, Non-selective Receptor (Adra1) (AID 2283289)
# Sequence of rat Adrenergic, Alpha 1, Non-selective Receptor (Adra1), Adra1a (gene 29412) (P43140 whole entry, looked up): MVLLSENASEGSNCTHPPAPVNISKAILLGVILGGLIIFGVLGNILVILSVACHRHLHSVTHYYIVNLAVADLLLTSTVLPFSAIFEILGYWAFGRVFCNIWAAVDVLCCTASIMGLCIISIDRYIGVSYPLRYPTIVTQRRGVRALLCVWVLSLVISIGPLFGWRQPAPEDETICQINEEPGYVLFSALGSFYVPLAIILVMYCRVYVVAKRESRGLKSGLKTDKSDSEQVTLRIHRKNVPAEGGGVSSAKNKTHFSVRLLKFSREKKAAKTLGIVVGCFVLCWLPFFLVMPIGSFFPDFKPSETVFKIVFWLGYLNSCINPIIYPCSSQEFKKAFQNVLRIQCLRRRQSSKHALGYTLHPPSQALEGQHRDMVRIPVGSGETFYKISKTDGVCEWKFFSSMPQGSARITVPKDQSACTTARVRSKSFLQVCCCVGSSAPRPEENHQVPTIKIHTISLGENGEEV
# Outline: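 Rat forebrain membranes; radioligand displacement read by filter-based scintillation counting 1 h after dosing. Primary screen in duplicate at 25 uM; hits (e.g. ≥30% inhibition) rerun as concentration–response to 50 uM max. Fitted versus DMSO.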
# [11] = biological target: rat Adrenergic, Alpha 1A Receptor (Adra1A), Adra1a (gene 29412) (UniProt P43140); experiment: NVS_GPCR_rAdra1A: NovaScreen (NVS) G Protein-Coupled Receptor Assay for rat Adrenergic, Alpha 1A Receptor (Adra1A) (AID 2283296)
# Sequence of rat Adrenergic, Alpha 1A Receptor (Adra1A), Adra1a (gene 29412) (P43140 whole entry, looked up): as above
# Outline: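 Rat cortical membranes pretreated with chlorethyl clonidine; competitive radioligand displacement, 1 h. Filter-based scintillation counting. Primary screen in duplicate at 25 uM, actives followed in concentration series.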
# [12] = biological target: human Neurotensin Receptor (NTS), NTSR1 (gene 4923) (UniProt P30989); experiment: NVS_GPCR_hNTS: NovaScreen (NVS) G Protein-Coupled Receptor Assay for human Neurotensin Receptor (NTS) (AID 2283279)
# Sequence of human Neurotensin Receptor (NTS), NTSR1 (gene 4923) (P30989 whole entry, looked up): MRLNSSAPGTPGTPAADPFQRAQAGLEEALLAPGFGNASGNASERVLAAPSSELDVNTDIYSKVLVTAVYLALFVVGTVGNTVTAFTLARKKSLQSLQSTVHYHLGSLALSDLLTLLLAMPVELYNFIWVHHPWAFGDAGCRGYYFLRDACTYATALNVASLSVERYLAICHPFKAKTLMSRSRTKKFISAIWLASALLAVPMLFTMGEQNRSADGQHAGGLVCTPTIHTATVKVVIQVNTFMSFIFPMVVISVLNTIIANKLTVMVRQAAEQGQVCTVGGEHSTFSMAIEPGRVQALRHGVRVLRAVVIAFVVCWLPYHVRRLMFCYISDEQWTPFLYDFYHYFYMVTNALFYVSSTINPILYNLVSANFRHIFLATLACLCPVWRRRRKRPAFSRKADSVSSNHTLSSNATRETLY
# Outline: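 Radioligand displacement on human NTSR1 protein from CHO cells, cell-free, 1 h, filter-based scintillation counting. Primary screen at 25 uM in duplicate; hits rerun in concentration-response up to 50 uM.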
# [13] = biological target: guinea pig Serotonin, 5-Hydroxytryptamine Receptor 4 (5HT4), HTR4 (gene 100135548) (UniProt O70528); experiment: NVS_GPCR_g5HT4: NovaScreen (NVS) G Protein-Coupled Receptor Assay for guinea pig Serotonin, 5-Hydroxytryptamine Receptor 4 (5HT4) (AID 2283294)
# Sequence of guinea pig Serotonin, 5-Hydroxytryptamine Receptor 4 (5HT4), HTR4 (gene 100135548) (O70528 whole entry, looked up): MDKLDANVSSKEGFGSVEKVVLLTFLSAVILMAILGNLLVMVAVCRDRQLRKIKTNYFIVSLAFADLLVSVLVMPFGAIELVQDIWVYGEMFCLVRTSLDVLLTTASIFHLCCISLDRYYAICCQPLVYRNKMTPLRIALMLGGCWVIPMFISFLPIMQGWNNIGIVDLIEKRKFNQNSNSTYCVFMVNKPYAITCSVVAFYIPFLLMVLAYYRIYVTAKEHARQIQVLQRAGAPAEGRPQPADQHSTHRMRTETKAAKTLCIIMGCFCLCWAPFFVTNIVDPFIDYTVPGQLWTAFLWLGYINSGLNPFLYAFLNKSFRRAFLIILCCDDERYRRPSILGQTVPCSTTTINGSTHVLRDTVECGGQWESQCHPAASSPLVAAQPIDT
# Outline: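 Guinea pig striatal membranes; radioligand competitive displacement, filtration and scintillation counting after 1 h. Primary screen in duplicate at 25 uM; actives then tested in concentration series; loss of binding signal fitted relative to DMSO.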
# [14] = biological target: rat Adrenergic Receptor, Beta (Adrb), Non-selective Binding, Adrb1 (gene 24925) (UniProt P18090); experiment: NVS_GPCR_rAdrb_NonSelective: NovaScreen (NVS) G Protein-Coupled Receptor Assay for rat Adrenergic Receptor, Beta (Adrb), Non-selective Binding (AID 2283298)
# Sequence of rat Adrenergic Receptor, Beta (Adrb), Non-selective Binding, Adrb1 (gene 24925) (P18090 whole entry, looked up): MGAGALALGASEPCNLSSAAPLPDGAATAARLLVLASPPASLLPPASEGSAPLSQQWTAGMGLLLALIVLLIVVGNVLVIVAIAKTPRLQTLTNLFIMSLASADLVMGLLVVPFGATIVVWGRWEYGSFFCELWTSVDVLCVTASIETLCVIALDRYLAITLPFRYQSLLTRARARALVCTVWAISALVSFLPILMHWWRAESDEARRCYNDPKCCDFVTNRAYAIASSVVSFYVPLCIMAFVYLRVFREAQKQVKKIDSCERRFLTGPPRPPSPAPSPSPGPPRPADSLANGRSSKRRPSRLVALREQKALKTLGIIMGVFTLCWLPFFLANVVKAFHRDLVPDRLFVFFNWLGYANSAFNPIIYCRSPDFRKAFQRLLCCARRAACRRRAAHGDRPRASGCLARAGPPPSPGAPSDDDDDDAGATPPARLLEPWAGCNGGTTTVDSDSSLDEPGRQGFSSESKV
# Outline: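 Non-selective beta-adrenergic radioligand binding in rat cortical membranes, 1 h incubation, filter-based scintillation read-out. Primary screen 25 uM in duplicate; hits retested in concentration-response up to 50 uM, DMSO baseline.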
# [15] = test system: guinea pig Atrionatriuretic Peptide Receptor A (ANPA), gene 100135578; experiment: NVS_GPCR_gANPA: NovaScreen (NVS) G Protein-Coupled Receptor Assay for guinea pig Atrionatriuretic Peptide Receptor A (ANPA) (AID 2283291)
# Outline: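 Radioligand binding to guinea pig cerebellar membranes was measured after 1 h by filter-based scintillation counting. Chemicals were tested in duplicate at 25 uM, with hits run in concentration-response to a maximum of 50 uM. Binding loss was fitted against DMSO.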
smiles,measurement,setting,value
COCC(=O)N(c1c(C)cccc1C)C(C)C(=O)OC (stereo not drawn),outcome,[1],inactive
CCCN(CC)CC1COC2(CCC(C(C)(C)C)CC2)O1 (stereo not drawn),AC50,[2],4.96 µM (active)
same,AC50,[3],3.3 µM (active)
COC(=O)N(C(=O)N1CO[C@@]2(C(=O)OC)Cc3cc(Cl)ccc3C2=N1)c1ccc(OC(F)(F)F)cc1,outcome,[4],inactive
CC1(C)CON(Cc2ccccc2Cl)C1=O,outcome,[1],inactive
N#CN=C1SCCN1Cc1ccc(Cl)nc1,outcome,[5],inactive
Nc1c(Cl)c(Cl)nc(C(=O)O)c1Cl,outcome,[1],inactive
CC1(C)CCC(=Cc2ccc(Cl)cc2)C1(O)Cn1cncn1 (stereo not drawn),outcome,[6],inactive
same,outcome,[7],inactive
COC(=O)NC(=S)Nc1ccccc1NC(=S)NC(=O)OC,outcome,[8],inactive
Cc1c(COC(=O)[C@@H]2[C@H](/C=C(\Cl)C(F)(F)F)C2(C)C)cccc1-c1ccccc1,outcome,[9],inactive
Cc1ccc(N=CN(C)C=Nc2ccc(C)cc2C)c(C)c1,outcome,[3],inactive
same,AC50,[6],0.463 µM (active)
same,AC50,[10],1.5 µM (active)
same,outcome,[4],inactive
same,outcome,[11],inactive
COc1cc(Cl)c(OC)cc1Cl,outcome,[6],inactive
same,outcome,[7],inactive
Cn1c(-c2ccccc2)cc(-c2ccccc2)[n+]1C,AC50,[2],3.97 µM (active)
same,AC50,[3],7.59 µM (active)
same,outcome,[12],inactive
same,AC50,[10],5.28 µM (active)
same,AC50,[13],6.94 µM (active)
same,AC50,[11],7.91 µM (active)
same,AC50,[7],16.5 µM (active)
same,AC50,[14],9.62 µM (active)
CC(C)N1C(=O)N(c2ccccc2)CSC1=NC(C)(C)C,outcome,[1],inactive
CCSC(=O)N1CCCCCC1,AC50,[2],6.85 µM (active)
same,AC50,[3],4.96 µM (active)
same,outcome,[15],inactive
N#Cc1c(Cl)cccc1Cl,outcome,[3],inactive
COP(=O)(OC)O/C(C)=C/C(=O)N(C)C,outcome,[12],inactive
same,outcome,[11],inactive
